# From PubChem BioAssay (NCATS)
# Results filed as inconclusive are left out. Entries that show only a call come without a potency. The source made the active and inactive calls. The call rests on the fitted dose curve; in most records, active means well fitted inhibition curve with a large enough effect; inconclusive means small, poorly fitted or top-dose-only effect, or effect the other way; inactive means flat fitted curve, though single readings scatter.
# Target: ATPase family AAA domain-containing protein 5 (Homo sapiens) (UniProt Q96QE3)
# Sequence (Q96QE3 whole entry, looked up, the tested form may be a part): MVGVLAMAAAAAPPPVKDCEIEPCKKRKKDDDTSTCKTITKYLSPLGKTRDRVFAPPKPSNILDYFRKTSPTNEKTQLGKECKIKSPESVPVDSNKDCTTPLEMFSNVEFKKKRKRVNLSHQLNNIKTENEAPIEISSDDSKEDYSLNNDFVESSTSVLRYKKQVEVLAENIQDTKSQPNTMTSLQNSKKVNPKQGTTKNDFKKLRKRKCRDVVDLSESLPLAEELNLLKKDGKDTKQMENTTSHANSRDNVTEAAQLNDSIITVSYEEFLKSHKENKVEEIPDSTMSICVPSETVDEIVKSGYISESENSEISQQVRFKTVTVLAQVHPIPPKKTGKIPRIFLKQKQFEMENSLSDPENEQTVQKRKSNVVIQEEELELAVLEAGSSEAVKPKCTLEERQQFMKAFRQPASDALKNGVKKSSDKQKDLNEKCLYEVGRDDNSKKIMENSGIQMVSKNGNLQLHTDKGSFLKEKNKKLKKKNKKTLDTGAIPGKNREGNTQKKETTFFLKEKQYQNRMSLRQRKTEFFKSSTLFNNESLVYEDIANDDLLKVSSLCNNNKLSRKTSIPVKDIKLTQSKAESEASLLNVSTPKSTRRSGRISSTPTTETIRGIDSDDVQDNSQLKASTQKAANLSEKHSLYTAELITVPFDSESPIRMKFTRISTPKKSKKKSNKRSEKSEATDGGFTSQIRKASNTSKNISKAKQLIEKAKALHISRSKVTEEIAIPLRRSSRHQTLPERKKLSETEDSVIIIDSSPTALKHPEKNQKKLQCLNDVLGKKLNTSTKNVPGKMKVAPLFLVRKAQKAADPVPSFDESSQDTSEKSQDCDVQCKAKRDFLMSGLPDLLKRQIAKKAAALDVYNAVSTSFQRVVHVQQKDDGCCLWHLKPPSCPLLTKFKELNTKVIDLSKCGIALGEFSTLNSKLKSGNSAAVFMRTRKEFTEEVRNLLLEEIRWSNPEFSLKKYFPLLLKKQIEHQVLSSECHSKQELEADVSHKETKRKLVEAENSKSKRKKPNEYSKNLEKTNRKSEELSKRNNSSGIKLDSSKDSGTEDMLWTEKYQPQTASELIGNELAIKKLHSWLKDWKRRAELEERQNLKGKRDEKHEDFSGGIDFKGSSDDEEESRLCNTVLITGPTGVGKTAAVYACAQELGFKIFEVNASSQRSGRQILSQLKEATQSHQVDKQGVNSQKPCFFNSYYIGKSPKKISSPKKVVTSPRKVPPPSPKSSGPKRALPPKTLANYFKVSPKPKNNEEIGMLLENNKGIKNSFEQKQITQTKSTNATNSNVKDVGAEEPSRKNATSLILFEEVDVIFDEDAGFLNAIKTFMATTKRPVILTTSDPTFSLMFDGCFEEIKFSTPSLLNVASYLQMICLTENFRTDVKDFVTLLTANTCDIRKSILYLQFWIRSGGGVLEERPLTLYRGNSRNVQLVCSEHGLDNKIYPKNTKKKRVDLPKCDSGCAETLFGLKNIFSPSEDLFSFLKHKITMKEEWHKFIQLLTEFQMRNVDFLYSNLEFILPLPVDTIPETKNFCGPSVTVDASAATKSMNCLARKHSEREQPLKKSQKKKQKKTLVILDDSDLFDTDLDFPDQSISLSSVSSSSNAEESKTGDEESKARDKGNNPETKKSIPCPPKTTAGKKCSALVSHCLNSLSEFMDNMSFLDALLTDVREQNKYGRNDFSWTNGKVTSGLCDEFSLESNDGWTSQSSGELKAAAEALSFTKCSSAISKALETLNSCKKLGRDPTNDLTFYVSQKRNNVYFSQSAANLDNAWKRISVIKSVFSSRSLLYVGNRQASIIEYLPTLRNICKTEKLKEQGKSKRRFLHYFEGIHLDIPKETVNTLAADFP
# Experiment: Validation screen for small molecules that inhibit ELG1-dependent DNA repair in human embryonic kidney (HEK293T) cells expressing luciferase-tagged ELG1 (AID 493107); further: nearly all actives have a fitted effect of over 70% in size
# Settings: HEK293T ELG1-luciferase level, luminescence, 5-fluorouridine co-treatment, 16 h; series mostly up to 46.1 µM
# Summary of the method: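 HEK293T cells expressing luciferase-tagged ELG1 were co-treated with 5-fluorouridine and compound or DMSO for 16 hr at 37 °C, 5% CO2. Luciferase activity was then read with ONE-Glo after 30 min at room temperature; suppressed signal indicates blocked ELG1 function.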
# Potency means the concentration at half of the fitted maximal effect.
row,Compound,Potency
1,O=C(O)/C=C/C(O)c1ccc(Cl)cc1 (stereo unspecified),inactive
2,C[C@@H](CN1CCC(Cc2ccccc2)CC1)[C@@H](O)c1ccc(O)cc1,inactive
3,NC(=O)C(=O)O,inactive
4,CNCC[C@H](Oc1ccc(C(F)(F)F)cc1)c1ccccc1,inactive
5,CC(=O)SCC[N+](C)(C)C,inactive
6,CN1[C@@H](CC(=O)c2ccccc2)CCC[C@H]1C[C@H](O)c1ccccc1,inactive
7,CN1C2CCC1CC(OC(=O)C(O)c1ccccc1)C2 (stereo unspecified),inactive
8,Cc1ccc(C(=O)O[C@H](C(=O)O)[C@@H](OC(=O)c2ccc(C)cc2)C(=O)O)cc1 (tested in a mixture with another compound),inactive
9,O=Nc1ccc2oc(=O)ccc2c1,inactive
10,N=C(N)SCCc1ccc(CCSC(=N)N)cc1,inactive
11,C=CC(N)CCC(=O)O (stereo unspecified),inactive
12,CCCCCCCCCCCCCCCCCCNC(=O)OCC(COP(=O)([O-])OCC[n+]1ccsc1)OC (stereo unspecified),inactive
13,COc1cccc(OC)c1OCCNCC1COc2ccccc2O1 (stereo unspecified),inactive
14,CC(C)NC[C@H](O)COc1cccc2[nH]ccc12,inactive
15,CCC1C(=O)OCC1Cc1cncn1C (stereo unspecified),inactive
16,NC(CCCP(=O)(O)O)C(=O)O (stereo unspecified),inactive
17,Cc1ccccc1CNc1ncnc2c1ncn2C1OC(CO)C(O)C1O (stereo unspecified),13 µM (active)
18,O=C(O)c1cc(=O)c2ccccc2[nH]1,inactive
19,O=C(O)CC[C@@H](C(=O)O)N1C(=O)c2ccccc2C1=O,inactive
20,N=c1ccn2c(n1)O[C@H]1[C@H](O)[C@@H](CO)O[C@H]12,inactive
21,CC(C)(C=O)Cc1cc(C(C)(C)C)c(O)c(C(C)(C)C)c1,inactive
